Screening results as filed in PubChem BioAssay.
Yeast superoxide – caloric restriction mimetics inhibiting age-related superoxide in yeast | hit rate 0.18% among 330,000 | superoxide response (% of plate mean), % at 10 µM | AID 2690 | S. cerevisiae aged cells, superoxide DHE fluorescence; hits give low values;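 active means superoxide response under a set limit, about three screen SD below normal, cut at about 65% in these data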;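 further: yeast aged for seven days with compound at 30 °C before DHE staining; 100% = average MFI of all compound-treated wells on the plate with controls excluded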
tim10-1 inh – inhibits growth of tim10-1 mutant yeast | S. cerevisiae tim10-1 ts strain growth, BacTiter-Glo, 24 h | hit rate 2.2% among 330,000 | AID 463190 | inhibition, % at 20 µM;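 active means inhibition of at least 40%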;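 further: mutant grown at 25 °C; 0% = DMSO wells with yeast and 100% = wells holding no yeast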
TIM10 inh – growth inhibitors of TIM10 yeast strain | inhibition, % at 10 µM | S. cerevisiae TIM10 strain growth, BacTiter-Glo luminescence, 24 h | AID 463195 | hit rate 1.4% among 330,000;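 active means inhibition of 40% or more at the single tested concentration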;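 further: wild-type TIM10 isogenic control strain grown at permissive 25 °C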
NALP3 yeast inh – inhibitors of NALP3 inflammasome in yeast. Yeast reconstituted NLRP3/ASC/caspase-1, beta-gal luminescence, 24 h. hit rate 0.39% among 330,000. inhibition, % at 10 µM;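 active means inhibition of 50% or more; inactive means inhibition below 50%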;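 further: plate controls were induced DMSO wells for no effect and uninduced yeast grown without galactose for full effect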
tim23-1 inh – tim23-1 yeast growth inhibition; S. cerevisiae tim23-1 growth, BacTiter-Glo luminescence, 24 h; inhibition, % at 20 µM; hit rate 1.3% among 330,000; AID 463212;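 active means growth inhibition of the mutant yeast at or above 50%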;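 further: temperature-sensitive mutant grown at 25 °C; plate controls were DMSO-treated mutant yeast for no effect and medium wells lacking yeast for full effect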
CR mimetic CP – yeast aging superoxide inhibition, cherry pick confirmation | shares compounds with Yeast superoxide | S. cerevisiae aging, superoxide DHE fluorescence; hits give low values | superoxide response (% of plate), % at 10 µM | hit rate 1% among 850 | AID 434994;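 active means superoxide signal below 65% of the plate average of sample wells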;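 further: cells aged with compound for 7 days at 30 degrees C before staining; 100% equals mean DHE fluorescence of all compound wells on the plate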
DHE fluor count – counter-screen for compounds affecting DHE oxidation and fluorescence in yeast. shares compounds with Yeast superoxide. S. cerevisiae BY4741, flow cytometry; hits give low values. fluorescence response, % at 10 µM. AID 435000. 850 tested, under 10 active;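 active means fluorescence response below 15%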;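 further: percent of the mean fluorescence averaged over all compound wells on the plate; lower means stronger quenching of DHE signal or ROS scavenging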
Starred values were filed as active, the others as inactive; . = no result shown. Only some compounds are listed: those with a hit (about 3.8% of all), similar ones and a draw of the others.

SMILES	Yeast superoxide	tim10-1 inh	TIM10 inh	NALP3 yeast inh	tim23-1 inh	CR mimetic CP	DHE fluor count
CCCCn1c(N)c(N(CCC(C)C)C(=O)C2=COCCO2)c(=O)[nH]c1=O	90	-11	1	13	-6	.	.
Cc1csc(Nc2ccccc2C(F)(F)F)n1	64*	31	29	26	44	108	101
CC(=O)NC12CC3CC(C1)CC(C(=O)Nc1c(C)n(C)n(-c4ccccc4)c1=O)(C3)C2	62*	-8	-2	7	-3	97	108
COc1ccc(C2(C(=O)NCCc3ccccc3)CCCC2)cc1OC	47*	24	-4	-3	3	108	93
Cc1ccc(N2CCN(C(=O)c3ccccc3Br)CC2)c(C)c1	98	40	21	-3	49	102	96
Cc1c(C(=O)O)oc2ccc(S(=O)(=O)NC3CCCCCCC3)cc12	63*	4	-3	8	0	110	131
Cc1cccc(NC(=S)NC(=O)c2ccc(Br)o2)c1C	94	-4	-2	45	-1	.	.
CCOC(=O)NC(=O)/C(C#N)=N/Nc1ccc(F)cc1	81	14	14	4	6	107	112
Oc1ccc(/C=N/N=C(c2ccccc2)c2ccccc2)c(O)c1O	124	.	.	.	.	.	.
CCSc1ncc(Cl)c(C(=O)Nc2ccccc2Cl)n1	93	2	-14	11	7	108	101
COc1ccc(-c2csc(/C(C#N)=C\c3ccc(O)c([N+](=O)[O-])c3)n2)cc1OC	97	7	12	31	1	.	.
CC1(C)CSC(=S)N1S(=O)(=O)c1ccccc1	58*	-29	-11	49	5	102	93
OCCOCCOCCn1c2ccccc2c2ccccc21	113	-5	7	21	9	105	105
COc1ccc(OC)c(-n2nnnc2SCC(=O)NCCc2ccccc2)c1	53*	13	16	8	20	114	114
c1ccc2c(c1)ncc1cccn12	83	-10	-3	18	1	.	.
CCN(CC)S(=O)(=O)c1ccc(N2CCCC2)c(NC(=O)Cc2cc(OC)c(OC)c(OC)c2)c1	102	10	3	15	4	108	102
CC(=O)Nc1ccc(NS(=O)(=O)c2ccccc2)cc1	97	12	0	19	-10	104	88
Cc1cc(/C=N/NC(=O)C(O)(c2ccccc2)c2ccccc2)c(C)n1-c1ccc(C(=O)O)cc1	56*	19	8	11	14	96	105
NNC(=O)Cn1c2ccccc2c2ccccc21	105	5	-9	41	20	105	90
Nc1nc(-c2ccccc2)cs1	97	4	2	20	15	.	.
Cc1cc(OCC(=O)N(C)C2CCCCC2)cc(C)c1Cl	56*	8	-16	29	24	101	96
O=C(Nc1ccncc1)Nc1cccc(Cl)c1Cl	96	-12	-76	14	-18	.	.
COc1ccc(N(CC(=O)NCc2ccccc2)S(=O)(=O)c2c(C)n[nH]c2C)cc1	109	-7	-8	8	-13	.	.
Cc1cc(SCC(=O)NC2(C#N)CCCCC2)nc2c(C)cccc12	64*	35	10	9	29	99	103
O=C(O)c1cc(-c2ccccc2)n(-c2ccc(Cl)cc2)n1	104	-1	3	16	11	.	.
SMILES	Yeast superoxide	tim10-1 inh	TIM10 inh	NALP3 yeast inh	tim23-1 inh	CR mimetic CP	DHE fluor count
O=S(=O)(c1ccc2c(c1)oc1ccccc12)N1CCOCC1	99	7	14	20	15	.	.
CN(C)S(=O)(=O)c1ccc(N2CCCC2)c(C(=O)OCC(=O)N2CCN(c3ccccc3)CC2)c1	106	-2	-4	-2	6	.	.
O=C(NCc1ccco1)c1nn(-c2ccccc2)c(=O)c2ccccc12	62*	27	8	8	25	90	107
O=C(NNC(=O)c1ccc(Cl)cc1Cl)Nc1ccccc1	63*	6	2	3	5	99	89
COc1cc(Nc2ncnc(N)n2)cc(OC)c1OC	102	0	10	19	10	.	.
Cc1cccc(C)c1NC(=O)COC(=O)/C=C/c1ccc(S(=O)(=O)N2CCOCC2)cc1	104	13	4	18	-1	.	.
Clc1cccc(-c2ccc(C=Nc3ccc(N4CCOCC4)cc3)o2)c1	53*	.	.	.	.	93	96
Cc1cc(NC(=O)CSc2nnc(-c3ccc(S(=O)(=O)N4CCCC4)cc3)n2C)no1	51*	2	0	4	5	90	108
CCN(CC)S(=O)(=O)c1ccc(N2CCCC2)c(NC(=O)Cc2ccc(OC)cc2)c1	98	15	16	-5	19	105	93
CCOc1ccc2nc(SCC(=O)c3ccc(O)cc3O)sc2c1	50*	7	-1	1	13	101	94
Oc1ccc2n[nH]nc2c1	104	5	8	5	7	.	.
COc1ccc(N2CCN(C(=O)c3ccc(C)c(Cl)c3)CC2)cc1	83	24	-25	1	4	94	99
COc1ccc(C)cc1S(=O)(=O)N(C)CC(=O)NCc1ccncc1	101	-6	-21	-6	0	.	.
COc1cccc(-c2nc(-c3ccc4c(c3)NC(=O)CO4)cs2)c1	104	18	20	18	16	.	.
Cc1nn(-c2ccccc2)c(Cl)c1/C=N/O	90	16	8	30	16	.	.
O=C1/C(=C/c2cccnc2)CCC/C1=C\c1cccnc1	65*	.	.	.	.	104	87
OCCN(CCO)c1ccc(C(c2ccc(Cl)cc2)c2ccc(N(CCO)CCO)cc2Cl)c(Cl)c1	62*	29	15	17	10	95	97
COc1ccc(NC(C)=O)cc1NC(=O)CSc1nnc(-c2ccc(F)cc2)n1N	93	8	11	3	14	111	106
O=C(NC1CCCCCCC1)c1cc([N+](=O)[O-])ccc1Cl	63*	13	-6	19	34	101	92
COc1ccc(NS(=O)(=O)c2ccc(N3CCCC3=O)cc2)cn1	97	2	2	1	10	.	.
